Results taken from ChEMBL document CHEMBL4513216, “Probing the Open Global Health Chemical Diversity Library for Multistage-Active Starting Points for Next-Generation Antimalarials” (ACS Infect Dis, 2020).
The campaign covered roughly 69,000 compounds. About 8,600 (12%) showed an effect of 50% or more. The entries come from a sample that favours strong results as a whole.

tested on: Plasmodium berghei; assay: Screen against P. berghei liver stage (PbLuc), transformed with Luciferase, at 10uM; format: functional, HepG2; details: tested at 10 uM

Compound | INHIBITION
Cc1oc(C)c(C(=O)NCc2cccnc2)c1C | -8.75%
Cc1ccnc(C2CCCN2C(=O)CN(C)C)n1 (stereo unspecified) | -16.5%
c1ccc(N2CC[C@@H]3CN(Cc4ccncc4)CCO[C@@H]3C2)cc1 | 65.1%
O=C(CCc1nccs1)N1CCCC(n2cccn2)C1 (stereo unspecified) | 38.5%
O=C(C1CC=CC1)N1CCCn2nnc(CNc3ncccn3)c2C1 | 29.5%
OC1(CNCCc2nc3c(s2)CCCC3)CCNC1 (stereo unspecified) | -41.6%
Cc1ccc(-c2nc(CSCCC(=O)NC(N)=O)co2)c(C)c1 | 87.4%
O=C(c1cccnc1)N1C[C@@H](c2ccccc2)[C@@]2(CCNC2=O)C1 | -0.554%
COCCNC(=O)c1cc(S(=O)(=O)N2CCCCC2)cs1 | -4.86%
CCN1CCn2c(C)cnc2C12CCN(C(=O)Cc1ccccc1)CC2 | 30.9%
CN(C)C(=O)c1ccc(C2CCCNC2)nc1 (stereo unspecified) | 12.3%
CC(C)(C)c1nnc2n1C(C(=O)N1CCOCC1)CC2 (stereo unspecified) | -3.93%
Cn1cncc1C(=O)N1CCOC2(COCCN(CC3CC3)C2)C1 (stereo unspecified) | -8.23%
CCc1cc(C(=O)N2CCCC(c3cc(=O)nc4n3CCC4)C2)no1 (stereo unspecified) | -35.5%
CC(C)NC(=O)N1CCN(S(C)(=O)=O)CC2(CNC(=O)C2)C1 (stereo unspecified) | -3.52%
COCC(=O)N1CC(c2n[nH]cc2C)C1 | -41.1%
Cc1c(CNCC(C)Oc2cccnc2)c2ccccc2n1CC(N)=O (stereo unspecified) | -36.6%
O=C(Cc1ccccn1)N1CCC2(CC1)CN(CC1CC1)C(=O)CO2 | 15.3%
Cc1n[nH]c2c1C(c1ccncc1)SCC(=O)N2 (stereo unspecified) | 23.5%
O=C(NCC1CCCCC1)N1C[C@@H]2C[C@H](C(=O)N3CCCC3)[C@H](C1)O2 | 48.2%
Cc1nn(CCC#N)c(C)c1CCC(=O)N(C)C | 49.5%
CS(=O)(=O)NCC(=O)N[C@H]1CN(CC2CC2)C[C@@H]1c1ccccc1 | 65.3%

Compound | INHIBITION
Cc1cc(C2CCC2)nc(N2CC(n3cccn3)C2)n1 | -9.91%
CCCc1nc(CNC(=O)Cc2csc(C)n2)cs1 | 9.35%
O=C1NCC2(CCCN(Cc3ccccc3OCCO)C2)O1 (stereo unspecified) | 44.3%
O[C@H]1CN(CCOc2ccc(F)cc2)CC[C@@]12CCCO2 | 62.9%
Cc1ncccc1Oc1ncnc(N2CCCC(O)(CO)CC2)c1C (stereo unspecified) | 36.7%
COCc1n[nH]/c(=N\C(=O)c2c3c(nc4onc(C)c24)CCC3)s1 | 10.7%
CCN1CCN(C2CCN(Cc3noc(C)n3)CC2)C1=O | 51.2%
CC(=O)N1CCC(C(=O)N2CCOC(CC3CCCCC3)C2)CC1 (stereo unspecified) | 54.8%
CNC(=O)NC(=O)CCSCc1cc(Cl)cc2cccnc12 | -51.1%
CC(C)(C)c1ccn(C2(C(=O)O)CCN(c3ncccc3C#N)CC2)n1 | 7.24%
Cc1nccnc1N1CC[C@@H](NC(=O)c2cnccn2)[C@H](O)C1 | -3.19%
CCC1CN(C)c2ccccc2CN1C(=O)Nc1ccc(C)cc1 (stereo unspecified) | 14%
NC(=O)N1CC[C@@H]2O[C@@H](COCC(=O)N3CCCC3)CC[C@@H]21 | 15.4%
COc1ccc(OC)c2c(C)cc(N(C)CCCO)nc12 | 51.1%
O=C1CC2(CCN(Cc3cccnc3)C2)CN1c1ccc2c(c1)OCO2 (stereo unspecified) | 22.9%
Cn1cc(N2CCC3(CCN(Cc4nccs4)C3)C2=O)cn1 (stereo unspecified) | 26.2%
CCn1ccnc1CN(C)C(=O)Cn1ccc2ccccc2c1=O | 3.04%
COCC(=O)N1CC(c2ccnc(Nc3cc(C(F)(F)F)ccn3)n2)C1 | -12.3%
Cc1nn(-c2ccc(C(=O)O)cc2)c2c1C(C(C)C)SCC(=O)N2 (stereo unspecified) | -2.39%
O=C1NCCN1C1CCN(CCc2cccs2)CC1 | 29.5%
CCn1nnc2c1C(COCC(=O)N(C)C)CN(Cc1ccoc1)C2 (stereo unspecified) | 53.4%
COCC1CN(CC2CC2)Cc2nn(C)cc21 (stereo unspecified) | 55.7%

Compound | INHIBITION
CC(C)[C@H](N)C(=O)N1CCCC(C2=Nc3ccccc3S(=O)(=O)N2)C1 (stereo partly specified) | 26.4%
O=C(COCc1ccco1)Nc1cc(C(F)(F)F)c[nH]c1=O | 19.6%
CCC(C)N(Cc1cccnc1)Cc1ccccc1Cn1cccn1 (stereo unspecified) | 31.3%
Cc1nc2c(C#N)cnn2c(C)c1CCC(=O)N(C)C1CC1 | 28.5%
Cc1oncc1C(=O)NCc1cc(=O)n2c(n1)CN(CC1CC1)CCC2 | 36.4%
O=C(C1CCOC1)N1CCC2(CCN(Cc3nccs3)CC2)CC1 (stereo unspecified) | 52%
CS(=O)(=O)N1CCC(CNC(=O)c2cnccn2)CC1 | 43.8%
CCn1nc(C)cc1C(=O)N1CC[C@H](OC)[C@H]2CN(CC3CC3)C[C@H]21 | -6.39%
COc1cc(CN2CCCCCC2c2cccs2)cc(OC)c1OC (stereo unspecified) | 29.3%
O=C(NCCc1nnc[nH]1)Nc1cccc(SC(F)F)c1 | 51.7%
Cc1nc2ccccc2nc1CN1CCn2nc(CCC(=O)O)cc2C1 | 36%
COc1cccc(NC(=O)N2CC[C@@H]3CN(C)S(=O)(=O)[C@@H]3CC2)c1 | 55.4%
CCOc1ncnc2c1CCN(S(=O)(=O)CC)CC2 | 30.5%
C1CN(CC2CC2)C(COCC2CC2)c2nnn(CC3CC3)c21 (stereo unspecified) | 15.6%
Cc1cc(SC(C)(C)C)ccc1NC(=O)CNC(N)=O | 22.2%
Cc1ccccc1C(=O)NC(C)CN1CCOC1=O (stereo unspecified) | 39.3%
CCCS(=O)(=O)N1CCO[C@H]2[C@H](OCc3ccccn3)CC[C@@H]21 | 33.5%
N#Cc1ccc(NCc2cccc(OCC3CCCO3)c2)nc1 (stereo unspecified) | 53.8%
CCC/C=C/c1ccc(CN2CCCC2)cn1 | -4.51%
CS(=O)(=O)N1CCN(c2ccc(Nc3ccccn3)nn2)CC1 | 21.5%
Cc1cc(C2CCCN(S(=O)(=O)N(C)C)C2)ccn1 (stereo unspecified) | -20.6%
O=C(Nc1ccccc1)c1cc2n(n1)CCCN(C(=O)c1ccc[nH]1)C2 | 28.5%

Compound | INHIBITION
Cn1ccc(CN2CCCC23CCN(Cc2ccccc2F)CC3)n1 | 53%
CN(C)S(=O)(=O)N1CCC(c2ccncn2)CC1 | -9.32%
CCn1ncc2c1CN(C(=O)c1cscn1)CC2COC (stereo unspecified) | 45.1%
CCOC(CC)C(=O)NCCC(=O)N1CCN(c2ncccn2)CC1 (stereo unspecified) | -18.2%
CCOC(=O)C1(Cc2cccc(OC)c2)CCN(Cc2ccon2)CC1 | 55.7%
Cc1cn[nH]c1C1CCCN1Cc1ccc(F)c(F)c1 (stereo unspecified) | 15.5%
CN(CC(=O)N1CCOC(CCc2ccccc2)C1)Cc1ccccn1 (stereo unspecified) | 54.2%
CC(C)c1cc(N[C@@H](CO)C(N)=O)n2nccc2n1 | 42.3%
CC(NC1CCN(CCS(C)(=O)=O)CC1)c1cnn(C(C)C)c1 (stereo unspecified) | -5.22%
CCc1ccc(S(=O)(=O)Nc2cc(C(=O)O)ccc2F)s1 | 13.85%
Cc1noc(C)c1CN1CCO[C@H]2CN(Cc3ccc(F)cc3)C[C@H]21 | 49.2%
CC(=O)Nc1nc(CN(C)C2CCCN(c3cccnn3)C2)cs1 (stereo unspecified) | 31.2%
CN(C)S(=O)(=O)N1CCCC(c2cccc(Cc3ccc(Cl)cc3)n2)C1 (stereo unspecified) | 82.7%
CO[C@@H]1CC[C@H]2[C@H]1OCCN2Cc1ccc(F)c(F)c1 | -8.28%
O=C(Nc1nnn[nH]1)c1cc(-c2ccc(Br)s2)n[nH]1 | 11.3%
C=c1ncsc1=C1NN=C(C2CCCN2C(=O)Cn2cccn2)O1 (stereo unspecified) | 19.24%
CC(C)CN1C(=O)CO[C@@H]2CN(C(=O)NC(C)C)C[C@H]21 | 70.4%
CC(Cn1cccn1)Nc1cnc2ccccc2n1 (stereo unspecified) | 24.2%
Cc1nc(CN2CCCC(c3cc(C(N)=O)[nH]n3)C2)oc1C (stereo unspecified) | -0.113%
c1cc(CNc2ncc(-c3cnccn3)c([C@@H]3CCCO3)n2)ccn1 | 5.34%
NCC(=O)N1CCCC1c1n[nH]cc1-c1ccccc1F (stereo unspecified) | 10.9%
NC(=O)C1CCCN1Cc1cccc(NC(=O)c2ccc(Cl)cc2F)c1 (stereo unspecified) | 44%

Compound | INHIBITION
COc1ccc(C2c3c(N)nc(SC)nc3N=C3CCCC(=O)C32)cc1 (stereo unspecified) | 21.7%
CN1CCN(C(=O)Cn2nc(C(F)(F)F)c(Br)c2C2CC2)CC1 | 16.5%
COCCN1CCO[C@@H]2CN(Cc3ccc(C)s3)C[C@@H]2C1 | 24.6%
COc1cc(C2(C(=O)NC3CCC4(CC3)OCCO4)CC2)ccc1C | 10.3%
O=C(c1cccnc1)N1CCCC(Cc2nccs2)C1 (stereo unspecified) | -9.27%
COc1ccc(CCn2cnc(C#N)n2)cc1 | -7.46%
CS(=O)(=O)N1CC[C@H]2OCC[C@@]2(C(=O)NCc2ccccn2)C1 | 39.4%
CC1(C(=O)NCc2ccsc2)CCOCC1 | 44.9%
COc1ccccc1OCc1cc(C(=O)N2CCN[C@H](C)C2)n[nH]1 | 51.8%
Cc1nc(C)n(CCNC(=O)C(C)n2ccnc2C(C)C)n1 (stereo unspecified) | -23.7%
CS(=O)(=O)N1CCC2(CC1)COC(COc1ccccn1)C2 (stereo unspecified) | -27.9%
c1ccc(CCN2CCN(C3CCOC4(CCOCC4)C3)CC2)cc1 (stereo unspecified) | 36.8%
CCSc1cc(C(=O)NC2CCN(C(=O)c3ccccc3)CC2)ccn1 | 33.4%
CC(=O)N1CCCC(Cc2nccn2C)C1 (stereo unspecified) | 5.56%
CC(C)c1cc(N[C@H](C(N)=O)C(C)C)n2nccc2n1 | 55.2%
COc1ncc(C(=O)N(Cc2cnn(C)c2)C(C)C)cn1 | 22%
CC(C)c1noc(CCCC(=O)N2CCN(Cc3cccnc3)CC2)n1 | -40.2%
COCCN1CCC(NCc2cccnc2)C1 (stereo unspecified) | -27.3%
